These results are taken from PubChem BioAssay (Tox21).

The nature of experiment [1]: Caspase-3/7 induction in CHO-K1 cells by small molecules, qHTS cell viability counter screen (AID 1346979). Note: nearly all actives have a fitted effect of over 35% in size. Note: potency is the fitted concentration of half-maximal effect. The method in brief: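 In the same wells as the caspase read, viability of compound-treated wild-type CHO-K1 cells was assessed using CellTiter-Fluor, added after 16hr at 37C and measured by fluorescence following 1hr further incubation.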
A general note: qHTS replaces the single test concentration by a dilution series.

Experiment [2] in a line: Caspase-3/7 induction in CHO-K1 cells by small molecules, qHTS assay (AID 1346980). Note: nearly all actives have a fitted effect of over 15% in size. Note: potency is the fitted concentration of half-maximal effect. The method in brief: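 Wild-type cells were seeded at 1,500 per well and settled 5 hr at 37 C, 5% CO2, then exposed to DMSO-dissolved compounds for 17 hr. Caspase-Glo 3/7 reagent was added, and luminescence was read after 30min at room temperature.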
Experiment [3] is described as follows: Caspase-3/7 induction in HepG2 cells by small molecules, qHTS cell viability counter screen (AID 1346981). For activity change, negative = cytotoxicity: series mostly up to about 92 µM. Note: nearly all actives have a fitted effect of over 30% in size. Note: potency is the fitted concentration of half-maximal effect. The method in brief:
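Steps: seed 2,000 HepG2 cells per well; incubate 5 hr at 37 C; pin-add compounds in DMSO; incubate 16 hr; add CellTiter-Fluor; after 1 hr at 37 C and 5% CO2, read fluorescence.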

Experiment [4] deals with Nuclear receptor subfamily 1 group I member 2 (Homo sapiens) (UniProt O75469). Kind of experiment: Human pregnane X receptor (PXR) small molecule agonists, qHTS assay (AID 1346982). Note: nearly all actives have a fitted effect of over 35% in size. Note: potency is the fitted concentration of half-maximal effect. The method in brief: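 Agonist mode qHTS: PXR-Luc HepG2 cells plated 5 hr before DMSO-dissolved compounds were pinned in, cultured 24 hr at 37 C, 5% CO2; ONE-Glo luminescence readout.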
The nature of experiment [5]: Caspase-3/7 induction in HepG2 cells by small molecules, qHTS assay (AID 1346978). Note: nearly all actives have a fitted effect of over 15% in size. The method in brief:
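Wild-type HepG2 cells (2,000/well) were settled 5 h at 37 C, 5% CO2, then exposed to compounds in DMSO for 17 h. Caspase-3/7 activity was read by luminescence 30 min after adding Caspase-Glo 3/7 reagent at room temperature.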

Experiment [6] addresses Cytochrome P450 2D6 (Homo sapiens) (UniProt P10635). Kind of experiment: Cytochrome P450 Family 2 Subfamily D Member 6 (CYP2D6) small molecule antagonists: luciferase reporter qHTS assay (AID 1671196). For activity change, negative = inhibition: series mostly up to about 120 µM. Note: nearly all actives have a fitted effect of over 50% in size. Note: potency is the fitted concentration of half-maximal effect. The method in brief: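 P450-Glo format: CYP2D6 converts a proluciferin substrate to luciferin in an NADPH-driven reaction lasting 1 h at room temperature. Light output, proportional to CYP2D6 activity, reflects interference by test chemicals.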
Background: Reporter assays use an easily measured gene product as a stand-in for the process of interest.

The target in experiment [7] is Cytochrome P450 2C19 (Homo sapiens) (UniProt P33261). Kind of experiment: Cytochrome P450 Family 2 Subfamily C Member 19 (CYP2C19) small molecule antagonists: luciferase reporter qHTS assay (AID 1671197). For activity change, negative = inhibition: series mostly up to about 120 µM. Note: nearly all actives have a fitted effect of over 65% in size. Note: potency is the fitted concentration of half-maximal effect. A digest of the protocol:
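Quantitative high-throughput screen of the Tox21 library using CYP2C19 with proluciferin substrate. Reaction: NADPH regeneration, 37C, 1 h, after 10 min compound preincubation at room temperature. Readout: luminescence.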

Experiment [8] deals with Nuclear receptor subfamily 1 group I member 2 (Rattus norvegicus) (UniProt Q9R1A7). Kind of experiment: Rat pregnane X receptor (rPXR) activation by small molecules, qHTS assay (AID 1346983). Note: nearly all actives have a fitted effect of over 20% in size. To be noted: rPXR luciferase reporter cells, One-Glo luminescence, 24 h; active compounds read high. A digest of the protocol:
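Cell-based rPXR luciferase reporter assay, 2,000 cells per well, rested 5hr at 37 C before compound addition in DMSO, then 24 hr at 37 C. One-Glo reagent was added and luminescence read after 30 min at room temperature.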

The target of experiment [9] is Nuclear receptor subfamily 1 group I member 2 (Homo sapiens) (UniProt O75469). Kind of experiment: Human pregnane X receptor (PXR) activation by small molecules, qHTS assay (AID 1346985). Note: nearly all actives have a fitted effect of over 40% in size. The method in brief: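 DPX-2 cells (HepG2 co-transfected with a PXR response element and a CYP3A4-promoter luciferase construct) were seeded at 2,000 per well, rested 5 hr at 37C, then exposed to DMSO-dissolved compounds for 24 hr. Activation was read as luciferase luminescence.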

Values joined by “and” are separate entries in the source; they are usually repeats but may differ in a detail not shown here. Equal entries are not always repeated. Values without a mark were called inactive. Results filed as inconclusive are left out. Active and inactive are the calls of the source. Calls come from the whole dose curve; as a rule, active = well fitted curve in the direction sought with a large enough effect in the repeat runs; inconclusive = weak or mixed curves; inactive = no such curve, though single readings can be large; an effect the other way counts as inactive or inconclusive.
% is set by controls: 0 for no effect and ±100 for the full control effect.

Sequence of Nuclear receptor subfamily 1 group I member 2 (Homo sapiens) (O75469 whole entry, looked up): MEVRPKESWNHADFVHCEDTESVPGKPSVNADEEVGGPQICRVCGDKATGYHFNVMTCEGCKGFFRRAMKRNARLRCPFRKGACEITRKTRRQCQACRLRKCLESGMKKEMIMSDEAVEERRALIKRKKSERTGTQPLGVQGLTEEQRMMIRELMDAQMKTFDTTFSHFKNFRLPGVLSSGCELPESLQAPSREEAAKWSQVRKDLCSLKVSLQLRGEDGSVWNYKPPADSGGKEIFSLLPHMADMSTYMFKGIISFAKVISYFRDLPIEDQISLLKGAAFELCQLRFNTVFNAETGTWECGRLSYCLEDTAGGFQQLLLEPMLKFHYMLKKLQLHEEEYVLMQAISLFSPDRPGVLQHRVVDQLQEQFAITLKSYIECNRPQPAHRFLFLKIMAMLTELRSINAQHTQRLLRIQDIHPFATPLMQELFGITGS
Sequence of Cytochrome P450 2C19 (Homo sapiens) (P33261 whole entry, looked up): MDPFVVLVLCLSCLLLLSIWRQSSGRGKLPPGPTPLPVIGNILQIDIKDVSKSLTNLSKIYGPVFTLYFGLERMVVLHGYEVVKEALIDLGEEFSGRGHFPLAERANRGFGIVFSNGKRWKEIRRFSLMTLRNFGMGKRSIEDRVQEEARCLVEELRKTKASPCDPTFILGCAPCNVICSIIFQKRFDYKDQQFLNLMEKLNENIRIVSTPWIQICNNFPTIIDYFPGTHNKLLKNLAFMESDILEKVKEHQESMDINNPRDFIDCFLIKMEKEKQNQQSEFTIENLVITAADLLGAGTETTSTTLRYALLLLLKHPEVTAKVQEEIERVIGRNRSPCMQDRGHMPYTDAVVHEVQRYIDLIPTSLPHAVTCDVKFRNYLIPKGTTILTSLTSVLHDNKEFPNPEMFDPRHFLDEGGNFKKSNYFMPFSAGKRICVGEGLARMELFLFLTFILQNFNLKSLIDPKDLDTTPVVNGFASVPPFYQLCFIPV
Sequence of Nuclear receptor subfamily 1 group I member 2 (Rattus norvegicus) (Q9R1A7 whole entry, looked up): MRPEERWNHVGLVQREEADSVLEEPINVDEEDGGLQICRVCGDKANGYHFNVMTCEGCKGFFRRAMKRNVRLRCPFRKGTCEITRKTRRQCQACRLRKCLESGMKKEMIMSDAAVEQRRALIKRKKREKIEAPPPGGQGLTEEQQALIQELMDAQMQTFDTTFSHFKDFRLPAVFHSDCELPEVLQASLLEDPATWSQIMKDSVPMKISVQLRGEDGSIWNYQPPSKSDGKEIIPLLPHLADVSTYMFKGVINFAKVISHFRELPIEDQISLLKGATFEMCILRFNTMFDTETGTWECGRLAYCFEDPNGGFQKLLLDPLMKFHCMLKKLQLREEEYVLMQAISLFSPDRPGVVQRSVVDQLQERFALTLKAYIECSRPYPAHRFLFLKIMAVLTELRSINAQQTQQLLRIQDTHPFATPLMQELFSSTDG
Sequence of Cytochrome P450 2D6 (Homo sapiens) (P10635 whole entry, looked up): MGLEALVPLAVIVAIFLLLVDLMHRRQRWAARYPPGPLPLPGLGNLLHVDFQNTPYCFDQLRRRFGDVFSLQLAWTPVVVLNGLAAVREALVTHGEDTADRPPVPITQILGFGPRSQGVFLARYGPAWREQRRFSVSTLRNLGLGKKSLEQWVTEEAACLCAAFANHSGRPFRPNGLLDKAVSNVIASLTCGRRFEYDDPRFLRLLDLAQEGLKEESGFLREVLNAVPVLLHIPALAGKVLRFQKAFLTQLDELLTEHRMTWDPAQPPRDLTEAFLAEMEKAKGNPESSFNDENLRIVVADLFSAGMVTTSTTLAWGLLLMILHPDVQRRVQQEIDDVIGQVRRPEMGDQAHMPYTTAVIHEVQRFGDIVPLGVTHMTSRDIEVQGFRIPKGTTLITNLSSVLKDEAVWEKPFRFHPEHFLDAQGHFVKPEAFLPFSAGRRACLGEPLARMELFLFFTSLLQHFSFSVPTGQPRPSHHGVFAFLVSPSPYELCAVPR

Regarding `O=C1c2ccccc2C(=O)N1SC1CCCCC1`, the Potency in experiment [1] was 54.4 µM (active) and 43.3 µM (active). The Potency result in [2], in experiment [3] and in experiment [4] was “inactive” in each case.

In the case of `COC(=O)c1ccccc1C`, the Potency entry in [1], in experiment [2], in experiment [3] and in [4] was “inactive” each time.

With `CCCCCC/C=C\CCCCCCCC(=O)O`, the Potency result in [5], in experiment [2], in [3], in experiment [4] and in experiment [6] was “inactive” in each case. For the same compound, the Potency in experiment [7] is 50.2 µM (active).

`c1ccsc1`: the Potency result in [1], in experiment [2], in [3], in [4] and in [6] was “inactive” throughout.

Turning to `C[Si](Cl)(c1ccccc1)c1ccccc1`, the Potency entry in [1], in [2] and in experiment [3] was “inactive” each time. Also, the Potency in experiment [4] was 59.6 µM (active).

Consider `CCCCCC(C)OC(=O)COc1ccc(Cl)c2cccnc12` (configuration not stated), for which the Potency entry in experiment [5], in experiment [2], in experiment [3] and in experiment [6] was “inactive” each time. Further, the results for the Potency in experiment [4] and in experiment [7] were 24.3 µM (active) and 7.96 µM (active), respectively.

For the compound `Nc1ccc(Oc2ccc(Cl)cc2)cc1`, the Potency entry in [5], in experiment [2] and in experiment [3] was “inactive” in each case. The figures for the Potency in experiment [4], in [6] and in experiment [7] were 33.6 µM (active), 39.1 µM (active) and 2.47 µM (active), respectively.

For the compound `COc1ccc(-c2coc3cc(O)ccc3c2=O)cc1`, the Potency entry in experiment [1], in experiment [2] and in experiment [3] was “inactive” in each case. In experiment [4], the Potency is 1.37 µM (active).

For the compound `O=C(O)c1cc(-c2ccc(F)cc2F)ccc1O`, the Potency result in experiment [1], in [2], in experiment [3], in [4], in experiment [9] and in experiment [6] was “inactive” each time. The Potency entry in experiment [7] was “inactive”. The max activation in [8] was -2%.

For `c1ccc(C(O[C@@H]2CCCN(CCc3ccc4c(c3)OCO4)C2)c2ccccc2)cc1`, the Potency result in experiment [5], in experiment [2] and in [4] was “inactive” throughout. Moreover, the Potency is 2.52 µM (active) in experiment [6] and 35.6 µM (active) in experiment [7].

For the compound `COc1cc2nc(N3CCN(C(=O)c4ccco4)CC3)nc(N)c2cc1OC`, in [5], the caspase activation was 12.8% [at 19 µM]. Besides, in experiment [2], the caspase-3/7 activation was 0.614% [at 19 µM]. The activity change, negative = cytotoxicity in [3] is -12% [at 19 µM]. In addition, in experiment [4], the activation is 6.3% [at 19 µM]. For the same compound, the activity change, negative = inhibition in [6] was -17.8% [at 23.6 µM]; in experiment [7] it was 16.3% [at 23.6 µM].

In the case of `Nc1cc(Cl)c(O)c(Cl)c1`, the Potency result in experiment [5], in [2] and in experiment [3] was “inactive” each time. In experiment [7], the Potency is 20 µM (active).

For `CCC(=O)OC(=O)CC`, the Potency result in experiment [1], in [2], in experiment [3], in [4] and in experiment [7] was “inactive” each time. Also, in experiment [6], the Potency was 62.8 µM (active).

As to `CCc1oc2ccccc2c1C(=O)c1cc(I)c(O)c(I)c1`, the Potency entry in experiment [5], in experiment [2], in [3] and in experiment [4] was “inactive” throughout. In addition, the max activation in experiment [8] is -8.05%.

For `CC(C)Cn1cnc2c(N)nc3ccccc3c21`, the activity change, negative = cytotoxicity is -8.58% [at 19 µM] in experiment [1] and -2.64% [at 19 µM] in experiment [3]. For the same compound, in experiment [2], the caspase-3/7 activation was 0.247% [at 19 µM]. For the same compound, the activation in [4] is 5.89% [at 19 µM]. Further, the max activation in experiment [8] was 2.02%. In addition, the activity change, negative = inhibition in experiment [7] is 10.1% [at 23.6 µM].

With `CC1(C)CC(O)CC(C)(C)N1`, the Potency entry in [1], in experiment [2], in experiment [3] and in experiment [6] was “inactive” in each case. The Potency in [4] is 55.5 µM (active).

For the compound `C=CCCC(=O)/C=C/C1C(C)=CCCC1(C)C` (configuration not stated), the Potency result in [1], in experiment [2], in experiment [3] and in experiment [6] was “inactive” throughout. The Potency in experiment [4] is 27.3 µM (active); in [7] it was 17.8 µM (active).

In the case of `Nc1nc2c(ncn2COCCO)c(=O)[nH]1`, the Potency result in experiment [1], in experiment [2], in [3], in experiment [4], in experiment [9] and in [7] was “inactive” each time. Also, the max activation in [8] was -0.779%.

For the compound `CCC(C)(CCC(C)C)C(=O)[O][Sn]([CH3])([CH3])[O]C(=O)C(C)(CC)CCC(C)C` (configuration not stated), the Potency entry in experiment [5], in experiment [2], in experiment [3], in experiment [4] and in [6] was “inactive” in each case. In addition, the Potency in experiment [7] is 56.4 µM (active).

Turning to `O=[N+]([O-])c1ccc(O)cc1C(F)(F)F`, the values for the Potency in experiment [1] and in experiment [3] were 24.3 µM (active) and 43.3 µM (active), respectively. Moreover, the Potency entry in experiment [2] and in experiment [7] was “inactive” throughout.

Take `CNC(=O)c1ccccc1Sc1ccc2c(/C=C/c3ccccn3)n[nH]c2c1`: the Potency is 26.6 µM (active) in experiment [1], 0.376 µM (active) in experiment [4] and 17.4 µM (active) in experiment [7]. The Potency entry in experiment [2] was “inactive”.

For `COC(C)=O`, the Potency result in experiment [1], in [2], in [4], in experiment [6] and in experiment [7] was “inactive” throughout.

As to `C=CCn1c(=O)n(CC=C)c(=O)n(CC=C)c1=O`, the Potency entry in experiment [1], in experiment [2], in experiment [3] and in [4] was “inactive” in each case. For the same compound, the Potency in [7] was 1.12 µM (active).

Regarding `CC(C)=CCNc1ncnc2c1ncn2[C@@H]1O[C@H](CO)[C@@H](O)[C@H]1O`, the Potency in experiment [1] was 11.9 µM (active); in experiment [4], 9.44 µM (active). Further, the Potency result in experiment [2] and in experiment [7] was “inactive” each time.

As for `Cc1cc(=O)oc2cc(O)cc(O)c12`, the Potency entry in experiment [2] was “inactive”. Further, the Potency in [4] is 61.3 µM (active).

For `O=C(O)Cc1ccccc1Nc1c(Cl)cccc1Cl`, the Potency result in experiment [1], in [2], in experiment [3], in experiment [4], in experiment [6] and in [7] was “inactive” each time.

For the compound `CCCCCCCCCCCCOC(=O)c1ccc(O)cc1`, the Potency was 61.6 µM (active) in experiment [2], 27.5 µM (active) in experiment [4], 11.3 µM (active) in experiment [6] and 4.02 µM (active) in experiment [7].
